# Where “and” joins values, the source holds several entries; their conditions need not be identical. Equal entries are not always repeated. Records with an inconclusive call do not appear. Some compounds were tested as several samples or in several runs, with calls that do not always agree. Calls of active or inactive are those of the source. Rule for the calls, unless noted: active = hit-call score of the fitted dose curve at least 0.9, where 1 is the maximum; inactive = score below 0.9.
# Legend:
# [1] = CCTE_Shafer_MEA_acute_interburst_interval_mean: CCTE's Neural Acute Assay for Mean Interburst Interval, Shafer Lab (AID 2284016);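 note: percent change of mean interburst interval versus each well's own pre-dose baseline; curves fitted for decrease in interburst interval relative to DMSO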
# How it was run: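 Primary rat cortical neurons on 16-electrode MEA wells were recorded 40 min at baseline on DIV 13 or 15, then 40 min after compound (0.03-40 uM), at 37 C. Value is percent change in mean interburst interval per well, DMSO as negative control.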
# [2] = CCTE_Shafer_MEA_acute_burst_percentage_mean: CCTE's Neural Acute Assay for Percentage of Spikes in a Burst, Shafer Lab (AID 2284017);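 for AC50: curve fitted for loss of signal so potency reflects decreased burst percentage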
# How it was run: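 Primary rat cortical neurons on 16-electrode MEA wells; 40 min baseline recorded at DIV 13 or 15, then 40 min after compound (0.03-40 uM) at 37 C. Well-mean fraction of spikes in single-electrode bursts; percent change from baseline, DMSO as negative control.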
# [3] = CCTE_Shafer_MEA_acute_burst_percentage_std: CCTE's Neural Acute Assay for Standard Deviation of Burst Percentage, Shafer Lab (AID 2284018);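 note: fitted in the negative direction so actives lower burst percentage SD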
# How it was run: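 Value is percent change from baseline in the across-electrode SD of spikes-in-bursts percentage, wells with >/= 10 active electrodes. Acute 40-min exposure to 0.03-40 uM on DIV 13 or 15 rat cortical cultures, recorded at 37 C after 40-min baseline.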
# [4] = CCTE_Shafer_MEA_acute_per_network_burst_spike_number_mean: CCTE's Neural Acute Assay for Average Number of Spikes in a Network Burst, Shafer Lab (AID 2284019);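 for AC50: curve fitted for loss of signal so actives reduce spikes per network burst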
# How it was run: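 Percent change from baseline in mean spikes per network burst, spikes detected at 8x rms noise. Each compound at 0.03-40 uM in at least three wells of rat cortical cultures, recorded 40 min before and 40 min during exposure.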
# [5] = CCTE_Shafer_MEA_acute_per_network_burst_spike_number_std: CCTE's Neural Acute Assay for Standard Deviation of Number of Spikes in a Network Burst, Shafer Lab (AID 2284020);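 note: fitted for decrease in spike-number SD versus DMSO so actives lower it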
# How it was run: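 Endpoint: percent change from 40 min baseline in standard deviation of spikes per network burst, after 40 min compound exposure (0.03-40 uM, 37 C). Cortical rat neurons on MEA at DIV 13 or 15; spikes detected at 8x rms noise, 300-5000 Hz band-pass.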
# [6] = CCTE_Shafer_MEA_acute_per_network_burst_electrodes_number_mean: CCTE's Neural Acute Assay for Mean Number of Electrodes in a Network Burst, Shafer Lab (AID 2284021);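 note: curves fitted for decreases only so hits reduce electrodes per burst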
# How it was run: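 Rat primary cortical neurons on 48-well MEAs, DIV 13 or 15, were treated at 0.03-40 uM. Spikes were detected at 8x rms noise and recorded at 37 C. The mean electrodes per network burst in a 40 min exposure recording was expressed as percent change from a 40 min baseline.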
# [7] = CCTE_Shafer_MEA_acute_network_burst_percentage: CCTE's Neural Acute Assay for Percentage of Network Bursts, Shafer Lab (AID 2284022);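 note: curves fitted for loss so actives lower network burst percentage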
# How it was run: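 Rat primary cortical neuron networks on 48-well MEA plates, DIV 13 or 15, treated acutely with compound (0.03-40 uM, at least three wells). Percent of spikes within network bursts compared between 40-min recordings before and during exposure at 37 C, expressed as percent change.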
# [8] = CCTE_Shafer_MEA_acute_cross_correlation_area: CCTE's Neural Acute Assay for Area of Cross Correlation, Shafer Lab (AID 2284024);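 note: curves fitted for loss of cross-correlation area so actives lower synchrony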
# How it was run: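 Rat primary cortical neurons on 48-well MEA, DIV 13 or 15; compounds 0.03-40 uM. Baseline and post-exposure 40 min recordings at 37 C; percent change in area under pooled inter-electrode cross-correlation near zero lag, relative to DMSO.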
# [9] = CCTE_Shafer_MEA_acute_synchrony_index: CCTE's Neural Acute Assay for Synchrony, Shafer Lab (AID 2284027);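 note: network synchrony index of spontaneous spiking in primary rat cortical neurons on MEAs; fitted for loss of signal so actives lower synchrony relative to DMSO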
# How it was run: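 Rat cortical cultures, DIV 13/15; spikes detected at 8x rms noise, 300-5000 Hz band-pass. Compound 0.03-40 uM, ≥3 wells; 40-min pre- and post-exposure recordings, 37 C. Readout: % change in synchrony index; loss-of-signal fit vs DMSO.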
# [10] = molecular target: Estrogen receptor (Homo sapiens) (UniProt P03372); assay: CCTE_Deisenroth_AIME_384WELL_LUC_Active: CCTE's 384-well Estrogen Receptor Transactivation Assay with AIME metabolic competence (ERTA luciferase; metabolism positive), Deisenroth Lab (AID 2284030; active = hit-call score of the fitted dose curve at least 0.9, where 1 is the maximum)
# Sequence of Estrogen receptor (Homo sapiens) (P03372 whole entry, looked up): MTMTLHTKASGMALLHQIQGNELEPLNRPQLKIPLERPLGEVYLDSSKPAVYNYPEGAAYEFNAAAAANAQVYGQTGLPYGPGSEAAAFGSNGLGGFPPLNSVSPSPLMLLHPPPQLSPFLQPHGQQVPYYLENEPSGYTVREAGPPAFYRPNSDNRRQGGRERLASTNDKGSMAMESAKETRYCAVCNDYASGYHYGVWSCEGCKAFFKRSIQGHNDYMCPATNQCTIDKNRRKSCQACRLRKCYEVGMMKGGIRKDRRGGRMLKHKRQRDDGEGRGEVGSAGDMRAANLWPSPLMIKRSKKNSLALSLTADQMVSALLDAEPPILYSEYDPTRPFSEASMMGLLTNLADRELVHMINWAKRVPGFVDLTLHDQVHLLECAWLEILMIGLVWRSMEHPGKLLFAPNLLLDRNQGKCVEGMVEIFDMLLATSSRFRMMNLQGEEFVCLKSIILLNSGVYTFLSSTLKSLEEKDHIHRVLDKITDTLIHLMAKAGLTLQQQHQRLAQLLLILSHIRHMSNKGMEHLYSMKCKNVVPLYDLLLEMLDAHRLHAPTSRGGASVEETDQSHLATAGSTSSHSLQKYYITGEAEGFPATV
# How it was run: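 Chemicals (10-point, 0.002-200 uM) were first incubated 2 hours with alginate-immobilized induced male Sprague Dawley rat liver S9. The conditioned medium was then applied to VM7Luc4E2 cells for 24 hours, with ER luciferase induction read by luminescence relative to 17beta-estradiol.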
structure (smiles),measurement,setting,value
CCC(C)Nc1c([N+](=O)[O-])cc(C(C)(C)C)cc1[N+](=O)[O-] (stereo not given),outcome,[1],inactive
same,outcome,[2],inactive
same,AC50,[3],0.935 µM (active)
same,outcome,[4],inactive
same,outcome,[5],inactive
same,outcome,[6],inactive
same,outcome,[7],inactive
same,outcome,[8],inactive
same,outcome,[9],inactive
same,AC50,[10],11.1 µM (active)
Oc1cc(Cl)ccc1Oc1ccc(Cl)cc1Cl,AC50,[1],1.2 µM (active)
same,AC50,[2],12.7 µM (active)
same,outcome,[3],inactive
same,outcome,[4],inactive
same,outcome,[5],inactive
same,outcome,[6],inactive
same,AC50,[7],5 µM (active)
same,outcome,[8],inactive
same,AC50,[9],5 µM (active)
N#Cc1c(Cl)c(Cl)c(Cl)c(C#N)c1Cl,outcome,[1],inactive
same,AC50,[2],6.9 µM (active)
same,outcome,[3],inactive
same,outcome,[4],inactive
same,outcome,[5],inactive
same,outcome,[6],inactive
same,AC50,[7],7.17 µM (active)
same,outcome,[8],inactive
same,outcome,[9],inactive
Oc1ccc(Cl)cc1Cc1ccccc1,outcome,[1],inactive
same,AC50,[2],2.55 µM (active)
same,AC50,[3],8.33 µM (active)
same,AC50,[4],1.57 µM (active)
same,outcome,[5],inactive
same,AC50,[6],8.31 µM (active)
same,AC50,[7],5.05 µM (active)
same,AC50,[8],0.457 µM (active)
same,AC50,[9],5.05 µM (active)
COP(=O)(OC)OC=C(Cl)Cl,outcome,[10],inactive
OCCOc1ccccc1,AC50,[10],34 µM (active)
CCC(C)(C)C(=O)OC1=C(c2ccc(Cl)cc2Cl)C(=O)OC12CCCCC2,outcome,[1],inactive
same,AC50,[2],3.59 µM (active)
same,outcome,[2],inactive
same,outcome,[3],inactive
same,AC50,[4],20 µM (active)
same,outcome,[4],inactive
same,outcome,[5],inactive
same,outcome,[6],inactive
same,outcome,[7],inactive
same,AC50,[8],20 µM (active)
same,outcome,[8],inactive
same,AC50,[9],5.2 µM (active)
same,outcome,[9],inactive
O=C1c2ccccc2C(=O)N1SC(Cl)(Cl)Cl,outcome,[1],inactive
same,outcome,[2],inactive
same,outcome,[3],inactive
same,outcome,[4],inactive
same,outcome,[5],inactive
same,outcome,[6],inactive
same,AC50,[7],28.8 µM (active)
same,outcome,[8],inactive
same,outcome,[9],inactive
CNC(=O)/C=C(\C)OP(=O)(OC)OC,outcome,[1],inactive
same,outcome,[2],inactive
same,outcome,[3],inactive
same,outcome,[4],inactive
same,outcome,[5],inactive
same,outcome,[6],inactive
same,outcome,[7],inactive
same,outcome,[8],inactive
same,outcome,[9],inactive
same,outcome,[10],inactive
Clc1ccccc1-c1nnc(-c2ccccc2Cl)nn1,outcome,[1],inactive
same,outcome,[2],inactive
same,outcome,[3],inactive
same,outcome,[4],inactive
same,outcome,[5],inactive
same,outcome,[6],inactive
same,outcome,[7],inactive
same,outcome,[8],inactive
same,outcome,[9],inactive
same,outcome,[10],inactive
CCc1ccc(C(=O)NN(C(=O)c2cc(C)cc(C)c2)C(C)(C)C)cc1,outcome,[10],inactive
CC(C)N(C(=O)COc1nnc(C(F)(F)F)s1)c1ccc(F)cc1,AC50,[1],31.9 µM (active)
same,outcome,[1],inactive
same,AC50,[2],30.6 µM (active) and 15 µM (active)
same,AC50,[3],3.55 µM (active)
same,outcome,[3],inactive
same,outcome,[4],inactive
same,AC50,[5],1.32 µM (active)
same,outcome,[5],inactive
same,outcome,[6],inactive
same,AC50,[7],5 µM (active)
same,outcome,[7],inactive
same,outcome,[8],inactive
same,AC50,[9],15 µM (active)
same,outcome,[9],inactive
same,outcome,[10],inactive
O=C(O)CCCOc1ccc(Cl)cc1Cl,outcome,[1],inactive
same,outcome,[2],inactive
same,outcome,[3],inactive
same,outcome,[4],inactive
same,outcome,[5],inactive
same,outcome,[6],inactive
same,outcome,[7],inactive
same,outcome,[8],inactive
same,outcome,[9],inactive
CC(C)OC(=O)Nc1cccc(Cl)c1,outcome,[1],inactive
same,AC50,[2],20 µM (active)
same,outcome,[3],inactive
same,outcome,[4],inactive
same,AC50,[5],25.2 µM (active)
same,AC50,[6],20 µM (active)
same,AC50,[7],20 µM (active)
same,outcome,[8],inactive
same,AC50,[9],20 µM (active)

# Source: PubChem BioAssay (EPA / NIEHS)
